Screens as filed in PubChem BioAssay.
This excerpt belongs to a sample that is enriched for hits.
SIRT5 inh: blocks human SIRT5 desuccinylation of peptide; AID 652115; Purified SirT5, succinyl-peptide AMC, trypsin-coupled fluorescence; 1.1% of 330,000 active; inhibition, % at 15 µM; Q9NXA8; in the data active = inhibition above about 15%
HDAC3 inh: blocks human histone deacetylase 3; recombinant HDAC3, fluorogenic peptide/trypsin coupled, fluorescence; 0.15% of 320,000 active; inhibition, % at 8.3 µM; in the data active = inhibition above about 26%, passing the limit was not always enough
Target sequence (O15379 whole entry, looked up): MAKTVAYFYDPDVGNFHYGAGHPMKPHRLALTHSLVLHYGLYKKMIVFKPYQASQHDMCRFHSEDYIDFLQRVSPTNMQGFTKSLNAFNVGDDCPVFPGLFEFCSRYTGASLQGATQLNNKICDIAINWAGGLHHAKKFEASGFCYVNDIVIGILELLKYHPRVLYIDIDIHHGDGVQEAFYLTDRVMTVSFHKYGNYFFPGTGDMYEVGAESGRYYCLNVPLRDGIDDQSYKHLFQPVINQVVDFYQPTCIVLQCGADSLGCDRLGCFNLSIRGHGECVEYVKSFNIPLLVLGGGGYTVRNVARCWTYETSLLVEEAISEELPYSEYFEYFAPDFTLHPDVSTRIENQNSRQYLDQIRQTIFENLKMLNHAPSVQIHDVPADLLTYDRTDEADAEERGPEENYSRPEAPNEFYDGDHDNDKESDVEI
ERp5 inh: inhibitors of human ERp5. inhibition, % at 9.99 µM. ERp5 insulin aggregation, absorbance 650 nm, 90 min. Q15084. 0.05% of 350,000 active. AID 651711;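 active = mean replicate inhibition above about 25%, with every replicate also reaching it, limit read from the data, passing the limit was not always enough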
ERAP1 HTS inh: ERAP1 (human) enzyme inhibition; Q9NZ08; recombinant ERAP1, Leu-AMC fluorescence, 60 min; inhibition, % at 10.7 µM; 0.15% of 340,000 active;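 active = mean replicate inhibition of at least 30%, or all replicates individually reaching that 30% level; inactive = mean below 30% and not every replicate reaching it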;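 note: 0% = neutral control wells and 100% = L-leucinethiol positive control wells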
PDI inh: blocks human protein disulfide isomerase activity; P07237; PDI insulin aggregation turbidity, A650, 90 min; inhibition, % at 10 µM; 0.052% of 350,000 active;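 active = mean inhibition across replicates of 30% or more, whatever share of single replicates reach that level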
Numbers without * were called inactive; . = no result given.

SMILES	SIRT5 inh	HDAC3 inh	ERp5 inh	ERAP1 HTS inh	PDI inh
COc1cccc(NC(=O)N[C@H]2CC[C@@H](CC(=O)NCc3ccncn3)O[C@H]2CO)c1	-10	.	14	0	.
C[C@H]1CN([C@@H](C)CO)C(=O)c2cc(C#CCC3CCCC3)cnc2O[C@H]1CN(C)C(=O)c1cnccn1	24*	.	-10	0	.
COc1ccccc1-c1cn(CC[C@H]2CC[C@@H](NC(=O)c3ccccc3F)[C@@H](CO)O2)nn1	-2	.	0	-4	.
CCOC(=O)Cc1nnc(NC(=O)CCc2ccccc2)s1	17*	0	-5	0	-1
COc1ccc(OC)c(S(=O)(=O)Oc2ccc(N)c3ccccc23)c1	15*	3	0	.	5
CC(=O)Nc1cccc(-c2ccnc3c2CC(C(=O)NCc2ccc(F)c(F)c2)O3)c1 (stereo not drawn)	15*	.	-9	-2	-3
C[C@H](CO)N1C[C@H](C)[C@H](CN(C)C(=O)Nc2ccc(C(F)(F)F)cc2)Oc2ccc(NC(=O)c3ccncc3)cc2CC1=O	2	.	3	.	.
C[C@@H]1CCCCO[C@@H](CN(C)C(=O)CCCN(C)C)[C@@H](C)CN([C@H](C)CO)C(=O)c2cc(NS(=O)(=O)c3ccccc3)ccc2O1	19*	.	3	0	.
O=C(COc1ccccc1)NCC(c1ccco1)N1CCN(c2ccccc2F)CC1 (stereo not drawn)	-4	10	-6	0	6
CC1CCCN(CCOCCSc2ccccc2)C1 (stereo not drawn)	21*	2	3	0	6
Cc1cc(NC(=O)CN2C(=O)CC(c3ccco3)Sc3ccccc32)no1 (stereo not drawn)	.	41*	.	.	-4
COc1cc2[nH]c3c(Cl)ncnc3c2cc1OC	.	5	.	.	6
COc1ccc(S(=O)(=O)N(CC(=O)N2CCCC2)Cc2ccccc2)cc1	.	-7	.	.	2
C[C@H]1CN([C@@H](C)CO)C(=O)c2cccc(NC(=O)NC3CCCCC3)c2O[C@@H]1CN(C)Cc1ccc(C(=O)O)cc1	25*	.	-2	5	.
COc1ccccc1NS(=O)(=O)c1ccc(C(=O)N2CCN(c3ccccn3)CC2)cc1	-3	-3	27*	2	-5
C[C@@H]1CCCCO[C@H](CN(C)S(=O)(=O)c2ccccc2)[C@@H](C)CN([C@@H](C)CO)C(=O)c2cc(NS(C)(=O)=O)ccc2O1	6	.	-3	-2	.
C[C@@H]1CN([C@@H](C)CO)C(=O)c2cc(NS(=O)(=O)c3ccccc3)ccc2O[C@H]1CN(C)Cc1ccc(-c2ccccc2)cc1	12	.	-6	0	.
O=C1c2c(O)cc(O)cc2O[C@@]12c1c(cc(O)c3c1O[C@H](c1ccc(O)cc1)[C@@H](O)C3)O[C@@H]2c1ccc(O)cc1	.	4	0	9	41*
Cc1ccc(C(=O)n2nnc3ccccc32)cc1	.	97*	.	.	.
COC(=O)c1cccc(N2CCCC2=O)c1	1	.	0	0	1
CCc1noc(C)c1C(=O)Nc1nc(-c2cccs2)cs1	15*	7	1	4	1
CC(=O)Nc1cccc(NC(=O)c2cccc3cccnc23)c1	15*	-1	-2	-2	1
CCC(=O)N1[C@@H](CO)[C@@H]2c3ccccc3N(C(=O)Nc3ccccc3Cl)C[C@@H]21	-4	.	9	0	.
C[C@@H]1CN([C@H](C)CO)C(=O)c2cc(NS(C)(=O)=O)ccc2O[C@H]1CN(C)S(=O)(=O)c1ccc(F)cc1	2	.	-3	0	.
O=c1cc(N/N=C/c2ccccc2)[nH]c(=O)[nH]1	1	8	2	.	7
Cc1ccc(Cn2c(O)c(N=O)c3ccccc32)cc1	-5	7	-1	-3	-6
CCCCCCCCOC(=O)c1nc(Cl)c(Cl)c(N)c1Cl	.	6	5	3	6
O=[N+]([O-])c1cccc(S(=O)(=O)N2CCN(S(=O)(=O)N3CCOCC3)CC2)c1	16*	2	7	1	0
O=C(O)CC1=C(Nc2ccccc2)C(=O)N(c2ccccc2)C1c1ccc(Br)cc1 (stereo not drawn)	17*	.	-2	1	9
